# Laboratory results: PubChem BioAssay
# Several values for one entry are separate records, joined by “and”; a condition that tells them apart may be missing. Equal values may be shown once. Records with an inconclusive call do not appear. Activity calls are given as the source filed them.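 How the source made its calls, unless noted: active means normalized viability below 100% at a tested concentration; inactive means the rest.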
# Tests used:
# [1] = liver-stage malaria parasite growth inhibition, primary screen, cell-based, HepG2, luciferase luminescence, HepG2 viability (AID 624349; in the data active means parasite load remaining mostly below about 12%, no sharp cut-off; inactive means mostly above about 10%;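 further: 100% = mean of DMSO negative control wells on the same plate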); details: P. berghei liver stage in HepG2, luciferase luminescence, concentration not given here; parasite load remaining: stronger effect = lower value; viability: measured here: HepG2 viability without parasites
# [2] = test system: Aerobactin synthetase IucA (Klebsiella pneumoniae); assay: IucA aerobactin synthetase inhibitors, biochemical, Tocris library, absorbance (AID 1345561; call rule not given here;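 further: 100% = enzyme without compound and 0% = no enzyme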); details: purified IucA enzyme assay, absorbance (OD) read-out; stronger effect = lower value;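 tested at 8 µM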
# [3] = growth inhibition of DIPG glioma cells, dose response, cell-based, SU-DIPG-XVII, MIPE5.0, CellTiter-Glo, qHTS (AID 1347060; cut-off not given, nearly all actives have AC50 up to about 26 µM); details: SU-DIPG-XVII viability, CellTiter-Glo ATP luminescence
# [4] = growth inhibition of DIPG glioma cells, dose response, cell-based, SU-DIPG-XIII, MIPE4.0, CellTiter-Glo, qHTS (AID 1347061; cut-off not given, nearly all actives have AC50 up to about 37 µM;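 further: cells exposed to compound for 48 hours before readout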); details: SU-DIPG-XIII viability, CellTiter-Glo ATP luminescence
# [5] = growth inhibition of DIPG glioma cells, dose response, cell-based, JHH-DIPG-1, MIPE4.0, CellTiter-Glo, qHTS (AID 1347062; cut-off not given, nearly all actives have AC50 up to about 27 µM); details: JHH-DIPG-1 viability, CellTiter-Glo ATP luminescence
# [6] = SU-DIPG-VI glioma cell viability, MIPE4.0 library, CellTiter-Glo luminescence, qHTS (AID 1347066; cut-off not given, nearly all actives have AC50 up to about 30 µM;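 further: cells exposed to compound for 48 hours before readout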); details: CellTiter-Glo ATP luminescence
# [7] = JHH-DIPG-1 glioma cell viability, MIPE5.0 library, CellTiter-Glo luminescence, qHTS (AID 1347067; cut-off not given, nearly all actives have AC50 up to about 26 µM;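 further: cells exposed to compound for 48 hours before readout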); details: JHH-DIPG-1 glioma viability, CellTiter-Glo ATP luminescence
# [8] = sensitizers of A549 cells to miR-34 induction, primary screen, imaging, A549 dox-inducible miR-34, nuclei and caspase counts (AID 1347080;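 active means compounds whose cell count with miR-34 switched on is under 0.7 times the count with it off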); details: A549 miR-34 inducible, Hoechst nuclei count, 48 h
# [9] = modifiers of HSF1 nuclear foci, imaging, Selleck Cancer Library (AID 1347162; in the data active means plate-normalised HSF1 focus index below about 0.46); details: human cells, at 10 µM; SSMD: measured here: HSF1 foci SSMD mean; cell count: measured here: cell number; plate-normalised HSF1 focus index: stronger effect = lower value
# [10] = survival rescue of mitochondrial mutant cells in low glucose, primary screen, MELAS cybrids, Rieske KO mouse fibroblasts, CellTiter-Glo (AID 1508586;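 active means mean z-score across replicates of 1.96 or higher in either the MELAS or the Rieske mutant cell line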;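 further: z relative to plate mean and SD of compound and empty wells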)
# [11] = ovarian cancer cell viability with rucaparib, profiling panel, oncology-focused library, rucaparib conditional (AID 1508598); details: patient-derived ovarian cancer cells, CellTiter-Glo viability, 144 h, stronger effect = lower value
# [12] = viability rescue of complex I mutant cybrids, primary screen, cell-based, galactose medium, ATP luminescence (AID 1645843;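 active means z-score of at least 1.8 in each of two replicates, scored against plate mean and spread of sample wells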;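 further: positive z means more ATP and so rescue of galactose-driven cybrid death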); details: complex I mutant cybrid cells, 72 h, stronger effect = higher value
# [13] = LFS_MB_P medulloblastoma growth inhibition, cell-based, chromothripsis tumors, cisplatin or BGB combos (AID 1671449; in the data active means inhibition above about 80%;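 further: cells exposed for 96 hours; 0% = vehicle DMSO and 100% = killing by high DMSO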); details: LFS_MB_P medulloblastoma cells
# [14] = HDN33 neuroblastoma growth inhibition, cell-based, chromothripsis tumors, cisplatin or BGB combos (AID 1671450; in the data active means inhibition above about 80%;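 further: cells exposed to compound for four days; 0% = vehicle DMSO and 100% = cell killing by high DMSO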); details: HDN33 neuroblastoma cells, stronger effect = higher value
# [15] = ICB984 medulloblastoma cell growth inhibition, synergistic combos for chromothripsis tumors, cisplatin or BGB combos (AID 1671451; call rule not given here;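 further: cells exposed for 96 hours before readout; 0% = vehicle DMSO and 100% = killing by high DMSO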); details: ICB984 medulloblastoma cells, drug combinations, stronger effect = higher value
# [16] = HTB85 osteosarcoma cell growth inhibition, synergistic combos for chromothripsis tumors, BGB or cisplatin IC20 combos (AID 1671453; in the data active means inhibition above about 80%;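 further: cells exposed for 96 hours before readout; 0% = vehicle DMSO and 100% = high DMSO killing control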); details: HTB85 osteosarcoma cells, drug combinations, stronger effect = higher value
smiles,measurement,setting,value
O=c1cc(-c2cccc3c2Sc2ccccc2S3)oc(N2CCOCC2)c1,parasite load remaining,[1],39.8% (inactive)
same,viability,[1],161%
same,remaining activity,[2],94.8% (inactive)
same,outcome,[3],inactive
same,outcome,[4],inactive
same,outcome,[5],inactive
same,outcome,[6],inactive
same,outcome,[7],inactive
same,fold change,"[8]; stronger effect = lower value, cell number ratio, induced over uninduced",0.936 (inactive) and 1.01 (inactive)
same,fold change,[8]; measured here: relative caspase fold change +Dox/-Dox,1.11 and 2.27
same,cell count,"[8]; measured here: total cells with miR-34 induction, stronger effect = lower value",5990 and 5760
same,cell count,[8]; measured here: total cells without miR-34 induction,6400 and 5730
same,SSMD,[9],2.97
same,cell count,[9],6680
same,plate-normalised HSF1 focus index,[9],1.15 (inactive)
same,z-score,"[10]; MELAS cybrid survival, CellTiter-Glo 48 h, stronger effect = higher value",-0.376 (inactive)
same,z-score,"[10]; Rieske KO mouse fibroblast survival, CellTiter-Glo 72 h",1.02
same,viability,"[11]; at 0.000305 µM, OCI-C5x cells, with rucaparib 10 µM, 100% = cells with rucaparib alone",113% (inactive)
same,viability,"[11]; at 0.000305 µM, OCI-C5x cells, without rucaparib",119% (inactive)
same,viability,"[11]; at 0.000305 µM, OCI-P5x cells, with rucaparib 20 µM, 100% = cells with rucaparib alone",105% (inactive)
same,viability,"[11]; at 0.000305 µM, OCI-P5x cells, without rucaparib",109% (inactive)
same,viability,"[11]; at 0.00122 µM, OCI-C5x cells, with rucaparib 10 µM, 100% = cells with rucaparib alone",122% (inactive)
same,viability,"[11]; at 0.00122 µM, OCI-C5x cells, without rucaparib",121% (inactive)
same,viability,"[11]; at 0.00122 µM, OCI-P5x cells, with rucaparib 20 µM, 100% = cells with rucaparib alone",104% (inactive)
same,viability,"[11]; at 0.00122 µM, OCI-P5x cells, without rucaparib",106% (inactive)
same,viability,"[11]; at 0.00488 µM, OCI-C5x cells, with rucaparib 10 µM, 100% = cells with rucaparib alone",118% (inactive)
same,viability,"[11]; at 0.00488 µM, OCI-C5x cells, without rucaparib",119% (inactive)
same,viability,"[11]; at 0.00488 µM, OCI-P5x cells, with rucaparib 20 µM, 100% = cells with rucaparib alone",100% (inactive)
same,viability,"[11]; at 0.00488 µM, OCI-P5x cells, without rucaparib",103% (inactive)
same,viability,"[11]; at 0.0195 µM, OCI-C5x cells, with rucaparib 10 µM, 100% = cells with rucaparib alone",117% (inactive)
same,viability,"[11]; at 0.0195 µM, OCI-C5x cells, without rucaparib",132% (inactive)
same,viability,"[11]; at 0.0195 µM, OCI-P5x cells, with rucaparib 20 µM, 100% = cells with rucaparib alone",98% (active)
same,viability,"[11]; at 0.0195 µM, OCI-P5x cells, without rucaparib",64.5% (active)
same,viability,"[11]; at 0.0781 µM, OCI-C5x cells, with rucaparib 10 µM, 100% = cells with rucaparib alone",116% (inactive)
same,viability,"[11]; at 0.0781 µM, OCI-C5x cells, without rucaparib",119% (inactive)
same,viability,"[11]; at 0.0781 µM, OCI-P5x cells, with rucaparib 20 µM, 100% = cells with rucaparib alone",106% (inactive)
same,viability,"[11]; at 0.0781 µM, OCI-P5x cells, without rucaparib",103% (inactive)
same,viability,"[11]; at 0.313 µM, OCI-C5x cells, with rucaparib 10 µM, 100% = cells with rucaparib alone",108% (inactive)
same,viability,"[11]; at 0.313 µM, OCI-C5x cells, without rucaparib",126% (inactive)
same,viability,"[11]; at 0.313 µM, OCI-P5x cells, with rucaparib 20 µM, 100% = cells with rucaparib alone",91.8% (active)
same,viability,"[11]; at 0.313 µM, OCI-P5x cells, without rucaparib",105% (inactive)
same,viability,"[11]; at 1.25 µM, OCI-C5x cells, with rucaparib 10 µM, 100% = cells with rucaparib alone",111% (inactive)
same,viability,"[11]; at 1.25 µM, OCI-C5x cells, without rucaparib",127% (inactive)
same,viability,"[11]; at 1.25 µM, OCI-P5x cells, with rucaparib 20 µM, 100% = cells with rucaparib alone",108% (inactive)
same,viability,"[11]; at 1.25 µM, OCI-P5x cells, without rucaparib",107% (inactive)
same,viability,"[11]; at 5 µM, OCI-C5x cells, with rucaparib 10 µM, 100% = cells with rucaparib alone",88.8% (active)
same,viability,"[11]; at 5 µM, OCI-C5x cells, without rucaparib",131% (inactive)
same,viability,"[11]; at 5 µM, OCI-P5x cells, with rucaparib 20 µM, 100% = cells with rucaparib alone",66.3% (active)
same,viability,"[11]; at 5 µM, OCI-P5x cells, without rucaparib",27.9% (active)
same,z-score,[12],-0.18 (inactive)
same,inhibition,"[13]; at 0.5 µM, stronger effect = higher value",81.3% (active)
same,inhibition,"[13]; measured here: combination with BGB IC20, at 0.005 µM",-22.8%
same,inhibition,"[13]; measured here: combination with BGB IC40, at 0.005 µM",-15.3%
same,inhibition,"[13]; measured here: combination with BGB IC40, at 0.05 µM",-27.2%
same,inhibition,"[13]; measured here: combination with cisplatin, at 0.5 µM, stronger effect = higher value",108%
same,inhibition,"[13]; measured here: combination with cisplatin, at 5 µM, stronger effect = higher value",-58.3%
same,inhibition,"[14]; BGB combo, at 5 µM",-23.9%
same,inhibition,[14]; at 0.5 µM,-20.7% (inactive)
same,inhibition,"[14]; cisplatin combo, at 5 µM",-6.5%
same,inhibition,"[14]; measured here: with BGB IC20 combination, at 0.5 µM",-21.1%
same,inhibition,"[14]; measured here: with cisplatin IC20 combination, at 0.5 µM",-8.71%
same,inhibition,"[14]; single agent, at 5 µM",-26.1%
same,inhibition,"[15]; BGB IC20 combo, at 0.005 µM",-0.749%
same,inhibition,"[15]; BGB IC40 combo, at 0.005 µM",-24.9%
same,inhibition,"[15]; BGB IC40 combo, at 0.05 µM",11.6%
same,inhibition,[15]; at 0.5 µM,-26.5% (inactive)
same,inhibition,"[15]; cisplatin combo, at 0.05 µM",9.17%
same,inhibition,"[15]; cisplatin combo, at 0.5 µM",-36.8%
same,inhibition,"[15]; cisplatin combo, at 5 µM",-31.3%
same,inhibition,"[15]; measured here: 5 uM single agent, at 5 µM",-22.7%
same,inhibition,[16]; at 0.5 µM,-13.7% (inactive)
same,inhibition,"[16]; measured here: with BGB IC20, at 0.5 µM",-13.9%
same,inhibition,"[16]; measured here: with BGB IC20, at 5 µM",-31%
same,inhibition,"[16]; measured here: with cisplatin IC20, at 0.5 µM",-8.83%
same,inhibition,"[16]; measured here: with cisplatin IC20, at 5 µM",-19.5%
same,inhibition,"[16]; single agent, at 5 µM",-17.7%
